Values joined by “and” are separate entries in the source; they are usually repeats but may differ in a detail not shown here. Identical values can stand only once. In all, about 5,500 compounds went through this assay and about 2,000 (36%) were called active. Roughly 18% stayed inconclusive and do not appear here. No stated cut-off is given here; in the data, active means normalized growth mostly below about 0.91 (no sharp cut-off); inconclusive means no clear call, values can overlap the other calls; inactive means mostly above about 0.92. This is one part of the list.
Assay: chemical genetic growth profiling, strain panel (AID 1159580);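 further: tested at 20 µM; growth read once vehicle control cultures reached saturation at 30 °C; 1 = growth at the plate median or of vehicle wells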
Settings: S. cerevisiae deletion strains, growth OD

Measured: normalized growth

COc1ccc(/C=C/c2cc(O)cc(O)c2)cc1
0.863 (active) and 1.04 (inactive): locus YHR030C, strain SLT2, stronger effect = lower value
active: locus YDL074C, strain BRE1, stronger effect = lower value 0.725 | locus YDL192W, strain arf1, stronger effect = lower value 0.729 | locus YDR101C, strain arx1, stronger effect = lower value 0.878 | locus YDR502C, strain sam2, stronger effect = lower value 0.846 | locus YEL061C, strain CIN8, stronger effect = lower value 0.864 | locus YER167W, strain BCK2, stronger effect = lower value 0.872 | locus YGL086W, strain mad1, stronger effect = lower value 0.854 | locus YGR078C, strain PAC10, stronger effect = lower value 0.803 | locus YGR135W, strain pre9, stronger effect = lower value 0.86 | locus YGR252W, strain gcn5, stronger effect = lower value 0.687 | locus YHR129C, strain ARP1, stronger effect = lower value 0.857 | locus YHR200W, strain rpn10, stronger effect = lower value 0.879 | locus YIL066C, strain RNR3, stronger effect = lower value 0.841 | locus YJR043C, strain POL32, stronger effect = lower value 0.788 | locus YKL009W, strain mrt4, stronger effect = lower value 0.87 | locus YKR001C, strain vps1, stronger effect = lower value 0.608 | locus YLR268W, strain sec22, stronger effect = lower value 0.872 | locus YLR330W, strain CHS5, stronger effect = lower value 0.84 | locus YLR342W, strain FKS1 (second series), stronger effect = lower value 0.785 | locus YLR371W, strain rom2, stronger effect = lower value 0.793 | locus YLR418C, strain cdc73, stronger effect = lower value 0.583 | locus YML032C, strain rad52, stronger effect = lower value 0.886 | locus YMR223W, strain ubp8, stronger effect = lower value 0.89 | locus YMR263W, strain SAP30, stronger effect = lower value 0.883 | locus YNL233W, strain BNI4, stronger effect = lower value 0.823 | locus YNL307C, strain MCK1, stronger effect = lower value 0.857 | locus YNR052C, strain pop2, stronger effect = lower value 0.914 | locus YOL147C, strain pex11, stronger effect = lower value 0.868 | locus YOR144C, strain elg1, stronger effect = lower value 0.932 | locus YOR184W, strain ser1, stronger effect = lower value 0.623 | locus YPR163C, strain tif3, stronger effect = lower value 0.842 | strain wtn01, stronger effect = lower value 0.838
0.709 (active) and 0.967 (inactive): locus YJL095W, strain BCK1, stronger effect = lower value
inactive: locus YAL021C, strain ccr4, stronger effect = lower value 0.984 | locus YAL026C, strain drs2, stronger effect = lower value 1.01 | locus YAL030W, strain snc1, stronger effect = lower value 1.01 | locus YBL061C, strain skt5, stronger effect = lower value 1.01 | locus YBR009C, strain hhf1, stronger effect = lower value 1 | locus YBR021W, strain FUR4, stronger effect = lower value 0.949 | locus YBR023C, strain chs3, stronger effect = lower value 1 | locus YBR171W, strain sec66, stronger effect = lower value 1.02 | locus YBR229C, strain ROT2, stronger effect = lower value 0.978 | locus YBR231C, strain swc5, stronger effect = lower value 1 | locus YBR279W, strain paf1, stronger effect = lower value 1 | locus YCL011C, strain gbp2, stronger effect = lower value 0.991 | locus YCL016C, strain dcc1, stronger effect = lower value 1 | locus YCL029C, strain bik1, stronger effect = lower value 0.931 | locus YCL061C, strain MRC1, stronger effect = lower value 0.999 | locus YCL069W, strain vba3, stronger effect = lower value 1.01 | locus YCR088W, strain abp1, stronger effect = lower value 1 | locus YDL005C, strain med2, stronger effect = lower value 1.01 | locus YDL035C, strain GPR1, stronger effect = lower value 0.868 | locus YDL040C, strain nat1, stronger effect = lower value 1.01 | locus YDL101C, strain DUN1, stronger effect = lower value 0.949 | locus YDL134C, strain PPH21, stronger effect = lower value 0.895 | locus YDL185W, strain tfp1, stronger effect = lower value 0.976 | locus YDR001C, strain nth1, stronger effect = lower value 1.01 | locus YDR069C, strain doa4, stronger effect = lower value 1.02 | locus YDR137W, strain rgp1, stronger effect = lower value 1.02 | locus YDR159W, strain sac3, stronger effect = lower value 1.01 | locus YDR162C, strain NBP2, stronger effect = lower value 0.866 | locus YDR195W, strain ref2 1.06 | locus YDR297W, strain sur2, stronger effect = lower value 1 | locus YDR318W, strain mcm21, stronger effect = lower value 0.919 | locus YDR334W, strain swr1, stronger effect = lower value 1.02 | locus YDR335W, strain msn5, stronger effect = lower value 0.999 | locus YDR388W, stronger effect = lower value 0.962 | locus YDR392W, strain spt3, stronger effect = lower value 0.982 | locus YEL003W, strain gim4, stronger effect = lower value 1.01 | locus YEL037C, strain rad23, stronger effect = lower value 1.01 | locus YEL061C, strain CIN8 (second series), stronger effect = lower value 1.01 | locus YER015W, strain faa2, stronger effect = lower value 0.998 | locus YER016W, strain bim1, stronger effect = lower value 1.01 | locus YER110C, stronger effect = lower value 0.956 | locus YER111C, strain swi4, stronger effect = lower value 1.01 | locus YER155C, strain BEM2 (second series), stronger effect = lower value 1 | locus YER155C, strain BEM2, stronger effect = lower value 0.945 | locus YFR010W, strain ubp6, stronger effect = lower value 1.01 | locus YGL078C, strain dbp3, stronger effect = lower value 0.946 | locus YGL167C, strain pmr1, stronger effect = lower value 1.01 | locus YGL173C, strain kem1, stronger effect = lower value 1.02 | locus YGL227W, strain vid30, stronger effect = lower value 1.01 | locus YGL240W, strain doc1, stronger effect = lower value 1 | locus YGL248W, strain PDE1, stronger effect = lower value 0.907 | locus YGL253W, strain hxk2, stronger effect = lower value 1.01 | locus YHR013C, strain ard1, stronger effect = lower value 1 | locus YHR027C, strain rpn1, stronger effect = lower value 0.998 | locus YHR079C, strain IRE1 (second series), stronger effect = lower value 0.974 | locus YHR079C, strain IRE1, stronger effect = lower value 1.01 | locus YHR094C, strain hxt1, stronger effect = lower value 0.96 | locus YHR142W, strain chs7, stronger effect = lower value 0.99 | locus YIL073C, strain SPO22, stronger effect = lower value 0.896 | locus YIL125W, strain kgd1, stronger effect = lower value 0.955 | locus YIR030C, strain dcg1, stronger effect = lower value 0.957 | locus YJL092W, strain hpr5, stronger effect = lower value 1.01 | locus YJL095W, strain BCK1 (second series), stronger effect = lower value 1.01 | locus YJL115W, strain asf1, stronger effect = lower value 1.01 | locus YJL129C, strain trk1, stronger effect = lower value 0.986 | locus YJL134W, strain LCB3, stronger effect = lower value 0.983 | locus YJL154C, strain vps35, stronger effect = lower value 1.01 | locus YJL164C, strain tpk1, stronger effect = lower value 0.986 | locus YJL166W, strain qcr8, stronger effect = lower value 1 | locus YJL168C, strain set2, stronger effect = lower value 0.969 | locus YJL187C, strain SWE1 (second series), stronger effect = lower value 0.89 | locus YJL187C, strain SWE1, stronger effect = lower value 0.997 | locus YJR066W, strain TOR1, stronger effect = lower value 0.995 | locus YKL068W, stronger effect = lower value 0.982 | locus YKL085W, strain MDH1 (second series), stronger effect = lower value 0.946 | locus YKL085W, strain MDH1, stronger effect = lower value 0.946 | locus YKL160W, strain elf1, stronger effect = lower value 0.996 | locus YKR026C, strain gcn3, stronger effect = lower value 1 | locus YKR091W, strain srl3, stronger effect = lower value 1 | locus YLL001W, strain dnm1, stronger effect = lower value 0.997 | locus YLL026W, stronger effect = lower value 1.01 | locus YLL041C, strain sdh2, stronger effect = lower value 1.01 | locus YLR027C, strain aat2, stronger effect = lower value 1 | locus YLR039C, strain RIC1, stronger effect = lower value 0.815 | locus YLR058C, strain SHM2, stronger effect = lower value 0.931 | locus YLR102C, strain apc9, stronger effect = lower value 0.966 | locus YLR113W, strain HOG1, stronger effect = lower value 0.966 | locus YLR221C, strain rsa3, stronger effect = lower value 0.999 | locus YLR258W, strain gsy2, stronger effect = lower value 0.996 | locus YLR262C, strain YPT6 (second series), stronger effect = lower value 0.991 | locus YLR262C, strain YPT6, stronger effect = lower value 0.686 | locus YLR320W, strain mms22, stronger effect = lower value 0.991 | locus YLR342W, strain FKS1, stronger effect = lower value 1 | locus YLR357W, strain rsc2, stronger effect = lower value 0.95 | locus YLR370C, strain arc18, stronger effect = lower value 1.01 | locus YLR384C, strain iki3, stronger effect = lower value 1.01 | locus YML016C, strain PPZ1, stronger effect = lower value 0.964 | locus YML120C, strain ndi1, stronger effect = lower value 0.997 | locus YML124C, strain tub3, stronger effect = lower value 0.972 | locus YMR058W, strain fet3, stronger effect = lower value 1 | locus YMR078C, strain ctf18, stronger effect = lower value 0.967 | locus YMR125W, strain sto1, stronger effect = lower value 1.01 | locus YMR129W, stronger effect = lower value 1.01 | locus YMR205C, strain PFK2, stronger effect = lower value 0.995 | locus YMR231W, strain pep5, stronger effect = lower value 0.992 | locus YMR307W, strain GAS1, stronger effect = lower value 0.663 | locus YNL067W, strain RPL9B, stronger effect = lower value 0.908 | locus YNL071W, strain lat1, stronger effect = lower value 1 | locus YNL153C, strain GIM3, stronger effect = lower value 0.931 | locus YNL183C, strain NPR1, stronger effect = lower value 0.977 | locus YNL209W, strain ssb2, stronger effect = lower value 1.01 | locus YNL248C, strain rpa49, stronger effect = lower value 0.999 | locus YNL250W, strain rad50, stronger effect = lower value 0.961 | locus YNL271C, strain bni1, stronger effect = lower value 0.945 | locus YNL298W, strain CLA4, stronger effect = lower value 0.928 | locus YNL322C, strain KRE1 (second series), stronger effect = lower value 1.01 | locus YNL322C, strain KRE1, stronger effect = lower value 0.945 | locus YNR049C, strain mso1, stronger effect = lower value 1.02 | locus YOL012C, strain htz1 0.771 | locus YOR001W, strain rrp6, stronger effect = lower value 1 | locus YOR061W, strain CKA2, stronger effect = lower value 0.941 | locus YOR069W, strain VPS5, stronger effect = lower value 0.927 | locus YOR070C, strain gyp1, stronger effect = lower value 1 | locus YOR080W, strain dia2, stronger effect = lower value 1 | locus YOR083W, strain WHI5, stronger effect = lower value 0.994 | locus YOR106W, strain vam3, stronger effect = lower value 0.956 | locus YOR136W, strain idh2, stronger effect = lower value 0.936 | locus YOR231W, strain MKK1, stronger effect = lower value 0.991 | locus YOR265W, strain rbl2, stronger effect = lower value 1.02 | locus YOR270C, strain vph1, stronger effect = lower value 0.998 | locus YOR290C, strain snf2, stronger effect = lower value 0.995 | locus YOR316C, strain cot1, stronger effect = lower value 0.961 | locus YPL051W, strain arl3, stronger effect = lower value 0.973 | locus YPL078C, strain atp4, stronger effect = lower value 0.998 | locus YPL106C, strain sse1, stronger effect = lower value 0.996 | locus YPL240C, strain hsp82, stronger effect = lower value 1.01 | locus YPL241C, strain CIN2, stronger effect = lower value 0.973 | locus YPL256C, strain CLN2, stronger effect = lower value 1.05 | locus YPR119W, strain clb2, stronger effect = lower value 0.964 | locus YPR141C, strain kar3, stronger effect = lower value 0.977 | locus YPR167C, strain met16, stronger effect = lower value 0.969
